According to the supplement of paper PMC8975748:
Counter-ions that a name gives are not always drawn.

The compounds below were run on Saccharomyces cerevisiae BY4741 SeMeCo community (assay: z-score of subpopulation abundance vs DMSO median, subpopulation auxotrophic for HL; higher = larger share of this subpopulation than in DMSO controls). Conditions: 10 µM; 24 h; SM minimal medium; subpopulation (auxotrophy): HL.
Protocol: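 Fluorescent four-plasmid SeMeCo (self-establishing metabolically cooperating S. cerevisiae BY4741 community; plasmids pH-mRuby2, pL-mWasabi, pU-eCFP, pM-TagRFP657) was grown 24 h in minimal SM medium with each Selleck FDA-approved drug at 10 µM in 384-well plates. Cells were fixed and imaged by high-content confocal microscopy. For each auxotrophic subpopulation (and the prototroph), a z-score gives the deviation from the DMSO vehicle-control population median.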
For `CCn1cc(C(=O)O)c(=O)c2cc(F)c(N3CCNCC3)cc21` [Norfloxacin], the “z-score of subpopulation abundance” value was 0.28. With `Cc1nc(C)c(Cl)c(O)c1Cl` [Clopidol] the “z-score of subpopulation abundance” value was 0.28. For `Cc1cccc(C)c1NC(=O)C1CCCCN1C` (stereo not given) [Mepivacaine HCl], the “z-score of subpopulation abundance” value was -0.96. For `C[C@@H](O)[C@H]1C(=O)N2C(C(=O)O)=C(SCCNC=N)C[C@H]12` [Imipenem], the “z-score of subpopulation abundance” value was -0.18. In the case of `CC(C)(C)C(=O)OCOC(=O)[C@@H]1N2C(=O)[C@@H](/N=C/N3CCCCCC3)[C@H]2SC1(C)C` [Pivmecillinam hydrochloride], the “z-score of subpopulation abundance” value is reported as 0.29. With `Cc1c(C(N)=O)cc([N+](=O)[O-])cc1[N+](=O)[O-]` [Dinitolmide] the “z-score of subpopulation abundance” value was -0.36. `O=c1[nH]c(=O)n([C@H]2C[C@H](O)[C@@H](CO)O2)cc1/C=C/Br` [Brivudine] was tested, and the “z-score of subpopulation abundance” value was -1.84. In the case of `CC(=O)N[C@H]1[C@H]([C@H](O)[C@H](O)CO)OC(C(=O)O)=C[C@@H]1NC(=N)N` [Zanamivir], the “z-score of subpopulation abundance” value is reported as 1.66. In the case of `CCCCCOc1ccccc1/C(=C\SC)n1ccnc1` [Neticonazole Hydrochloride], the “z-score of subpopulation abundance” value is reported as 4.4. In the case of `COC(=O)C1=C(C)NC(C)=C(C(=O)OC(C)(C)CN(C)CCC(c2ccccc2)c2ccccc2)C1c1cccc([N+](=O)[O-])c1` (stereo not given) [Lercanidipine hydrochloride], the “z-score of subpopulation abundance” value is reported as 1.84. In the case of `COc1cc(Cc2cnc(N)nc2N)cc(OC)c1OC` [Trimethoprim], the “z-score of subpopulation abundance” value is reported as -0.46. With `CCn1cc(C(=O)O)c(=O)c2cc(F)c(N3CCNCC3)nc21` [Enoxacin] the “z-score of subpopulation abundance” value was 0.3. In the case of `O=C(NCCO[N+](=O)[O-])c1cccnc1` [Nicorandil], the “z-score of subpopulation abundance” value is reported as -0.84. `CC1(C)[C@H](C(=O)O)N2C(=O)C[C@H]2S1(=O)=O` [Sulbactam sodium] was tested, and the “z-score of subpopulation abundance” value was 0.14. For `NCC[C@H](O)C(=O)N[C@@H]1C[C@H](N)[C@@H](O[C@H]2O[C@H](CN)[C@@H](O)[C@H](O)[C@H]2O)[C@H](O)[C@H]1O[C@H]1O[C@H](CO)[C@@H](O)[C@H](N)[C@H]1O` [Amikacin hydrate], the “z-score of subpopulation abundance” value was 0.87. In the case of `C[C@@H](O)[C@H]1C(=O)N2C(C(=O)O)=C(S[C@@H]3CN[C@H](C(=O)Nc4cccc(C(=O)O)c4)C3)[C@H](C)[C@H]12` [Ertapenem sodium], the “z-score of subpopulation abundance” value is reported as 0.1. For `CCOc1cc(N)c(Cl)cc1C(=O)NCC1CN(Cc2ccc(F)cc2)CCO1` (stereo not given) [Mosapride], the “z-score of subpopulation abundance” value was -0.5. In the case of `C/C=C1\[C@H]2C=C(C)C[C@]1(N)c1ccc(=O)[nH]c1C2` [(-)-Huperzine A (HupA)], the “z-score of subpopulation abundance” value is reported as -1.26. For `Cc1nnc(NS(=O)(=O)c2ccc(N)cc2)s1` [Sulfamethizole], the “z-score of subpopulation abundance” value was -0.84. For `Cc1ccccc1OCC(O)CO` (stereo not given) [Mephenesin], the “z-score of subpopulation abundance” value was -0.53. For `O=C(O)CCC(=O)c1ccc(-c2ccccc2)cc1` [Fenbufen], the “z-score of subpopulation abundance” value was 0.57. In the case of `CC(C)C(=O)c1c(C(C)C)nn2ccccc12` [Ibudilast], the “z-score of subpopulation abundance” value is reported as -0.96. For `COc1ccc(NS(=O)(=O)c2ccc(N)cc2)nn1` [Sulfamethoxypyridazine], the “z-score of subpopulation abundance” value was -1.05. In the case of `CC(=O)OCC[N+](C)(C)C` [Acetylcholine iodide], the “z-score of subpopulation abundance” value is reported as -0.89. `CC(=O)Oc1ccc(C(=C2CCCCC2)c2ccc(OC(C)=O)cc2)cc1` [Cyclofenil] was tested, and the “z-score of subpopulation abundance” value was 0.25. In the case of `C[C@]12CC[C@@H]3c4ccc(O)cc4CC[C@H]3[C@@H]1CC[C@@H]2O` [Estradiol], the “z-score of subpopulation abundance” value is reported as -0.05. For `COc1cccc2c1C(=O)c1c(O)c3c(c(O)c1C2=O)C[C@@](O)(C(=O)CO)C[C@@H]3O[C@H]1C[C@H](N)[C@@H](O)[C@H](C)O1` [Epirubicin HCl], the “z-score of subpopulation abundance” value was 2.24. In the case of `O=C(Nc1cccc(C2=NCCN2)c1)Nc1cccc(C2=NCCN2)c1` [Imidocarb dipropionate], the “z-score of subpopulation abundance” value is reported as -0.57. In the case of `COc1ccc(C(=O)NCc2ccc(OCCN(C)C)cc2)cc1OC` [Itopride hydrochloride], the “z-score of subpopulation abundance” value is reported as -0.33. In the case of `CC[C@@]1(O)C(=O)OCc2c1cc1n(c2=O)Cc2cc3cc(O)ccc3nc2-1` [Hydroxy Camptothecine], the “z-score of subpopulation abundance” value is reported as 2.22. `Cc1ccc(Nc2c(F)cccc2Cl)c(CC(=O)O)c1` [Lumiracoxib] was tested, and the “z-score of subpopulation abundance” value was -0.22. In the case of `CN1[C@@H](CC(=O)c2ccccc2)CCC[C@H]1C[C@H](O)c1ccccc1` [Lobeline hydrochloride], the “z-score of subpopulation abundance” value is reported as -0.13. With `Cc1cc(C)nc(NS(=O)(=O)c2ccc(N)cc2)n1` [Sulfamethazine Sodium Salt] the “z-score of subpopulation abundance” value was -0.24. With `CCc1nc(N)nc(N)c1-c1ccc(Cl)cc1` [Pyrimethamine] the “z-score of subpopulation abundance” value was -0.25. In the case of `CCN1CCCC1CNC(=O)c1cc(S(N)(=O)=O)ccc1OC` (stereo not given) [Sulpiride], the “z-score of subpopulation abundance” value is reported as -0.63. For `COC(=O)C1=C(C#N)NC(C)=C(C(=O)OC(C)C)C1c1cccc([N+](=O)[O-])c1` (stereo not given) [Nilvadipine], the “z-score of subpopulation abundance” value was -0.05. For `Cc1c(S(=O)(=O)O)oc2c1C(=O)C(=O)c1c-2ccc2c1CCCC2(C)C` [Tanshinone IIA sulfonate (sodium)], the “z-score of subpopulation abundance” value was 4.28. `CNCCCN1c2ccccc2CCc2ccccc21` [Desipramine Hydrochloride] was tested, and the “z-score of subpopulation abundance” value was 0.02. With `CCN(CC)C(=O)[C@@]1(c2ccccc2)C[C@H]1CN` [Levomilnacipran Hydrochloride] the “z-score of subpopulation abundance” value was -0.6. With `Cc1nccn1CC1CCc2c(c3ccccc3n2C)C1=O` (stereo not given) [Ondansetron HCl] the “z-score of subpopulation abundance” value was -0.77.
